In all, about 33,000 sequences were measured (“E-score (-0.5 to 0.5)”: median about -0.054, highest 2% from about 0.35 on). The entries come from a sample that favours the highest values as a whole.

The target in the test is T1, Stb5 (UniProt P38699).
T1 sequence: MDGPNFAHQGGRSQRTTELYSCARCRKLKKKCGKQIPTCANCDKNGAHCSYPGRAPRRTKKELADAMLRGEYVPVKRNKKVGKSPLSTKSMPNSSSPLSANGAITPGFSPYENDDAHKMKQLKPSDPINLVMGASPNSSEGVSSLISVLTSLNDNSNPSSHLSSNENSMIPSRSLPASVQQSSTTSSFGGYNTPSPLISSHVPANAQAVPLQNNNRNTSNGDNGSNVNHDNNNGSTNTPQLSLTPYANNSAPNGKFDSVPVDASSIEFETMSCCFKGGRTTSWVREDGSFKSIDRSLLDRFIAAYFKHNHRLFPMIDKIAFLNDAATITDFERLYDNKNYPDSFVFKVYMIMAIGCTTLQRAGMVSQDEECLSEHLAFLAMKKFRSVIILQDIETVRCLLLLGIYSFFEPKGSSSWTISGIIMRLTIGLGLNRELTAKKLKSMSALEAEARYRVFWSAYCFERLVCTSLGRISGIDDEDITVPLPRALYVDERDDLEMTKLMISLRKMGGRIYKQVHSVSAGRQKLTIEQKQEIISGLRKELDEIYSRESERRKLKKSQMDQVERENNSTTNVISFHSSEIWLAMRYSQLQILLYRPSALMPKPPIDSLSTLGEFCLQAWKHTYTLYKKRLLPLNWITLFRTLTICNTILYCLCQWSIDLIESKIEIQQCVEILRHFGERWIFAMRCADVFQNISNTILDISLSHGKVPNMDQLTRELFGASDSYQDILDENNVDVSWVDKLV
The test can be described thus: PBM E-score (8-mer binding enrichment) (E-score (-0.5 to 0.5)); higher = stronger / more preferred TF binding. The settings on record: protein concentration: 200 nM; construct: GST-full length. The method, boiled down: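 E-scores (a modified Wilcoxon-Mann-Whitney statistic) were assigned by the Universal PBM Analysis Suite to every ungapped eight-base word pooled with its reverse complement. The input came from universal all-10-mer Agilent arrays made double-stranded by primer extension and probed with GST-tagged yeast transcription factors at about 100-200 nM. Fluorescent anti-GST detected bound protein, and masliner normalised the scans.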
With TACAACCA, the “PBM E-score” value was -0.0508.

As to ACGCCCCG, the “PBM E-score” value turned out to be 0.188.

For TAAATCGA, the “PBM E-score” value is -0.267.

As for ATGTGCTC, the “PBM E-score” value came to -0.151.

Consider CGGATATC, for which the “PBM E-score” value is 0.193.

For GGGTTTCA, the “PBM E-score” value amounted to 0.19.

For the sequence TATTTACA, the “PBM E-score” value was -0.157.

For the sequence GATGCCCA, the “PBM E-score” value worked out at -0.136.

In the case of ATCCCCCG, the “PBM E-score” value stood at 0.292.

Consider GGGCGCTA, for which the “PBM E-score” value is 0.0264.

Take ATATCCGG: the “PBM E-score” value is 0.294.

Consider AGGGTATA, for which the “PBM E-score” value was found to be 0.217.

Regarding TACACCGA, the “PBM E-score” value is 0.414.

For GGGCGGCA, the “PBM E-score” value came out at 0.323.

Consider ATTCCCGG, for which the “PBM E-score” value stood at 0.319.

In the case of GTCCGCAA, the “PBM E-score” value was 0.196.

In the case of AATGGCAT, the “PBM E-score” value is 0.0389.

Turning to CTGCGTCA, the “PBM E-score” value was determined as -0.121.

As to ACTCCGCT, the “PBM E-score” value was 0.392.

With TCCTCCGA, the “PBM E-score” value came out at 0.157.

On to CTTCTGTA, for which the “PBM E-score” value was -0.09.

As to AAGACCGT, the “PBM E-score” value came out at 0.382.

As to GAAGAATA, the “PBM E-score” value was -0.123.

Turning to AAGACCGC, the “PBM E-score” value was 0.443.

On to GCCCGCCC, for which the “PBM E-score” value was found to be 0.271.

On to CGAAATTA, for which the “PBM E-score” value was found to be -0.0454.

As to CCCATGAA, the “PBM E-score” value is -0.0849.

For the sequence CTCTGCCA, the “PBM E-score” value is -0.235.

With CGGTATTA, the “PBM E-score” value turned out to be 0.472.

Take GAGCCGAC: the “PBM E-score” value worked out at 0.201.

For the sequence CTATTCCC, the “PBM E-score” value amounted to 0.136.

As to CACACCGG, the “PBM E-score” value is 0.327.

In the case of ACGTCCGC, the “PBM E-score” value amounted to 0.367.

For ACGGAGAC, the “PBM E-score” value is 0.272.

For the sequence GGCTAGTA, the “PBM E-score” value was -0.139.

Regarding ACAGCCCC, the “PBM E-score” value was -0.0495.

As for AAGTCCAT, the “PBM E-score” value was 0.0307.

For CAGAGTGG, the “PBM E-score” value came out at -0.19.

For CCGCTCCG, the “PBM E-score” value came out at 0.361.

For the sequence ACGGGCAG, the “PBM E-score” value is -0.0575.

Turning to CTCCGCCC, the “PBM E-score” value worked out at 0.397.

Regarding GGACTCAC, the “PBM E-score” value was 0.0404.

Turning to AAAACCCG, the “PBM E-score” value is 0.379.

In the case of ATAGACAA, the “PBM E-score” value came to -0.202.

For TGAACTAA, the “PBM E-score” value was -0.153.

Take ATGCGTTG: the “PBM E-score” value is -0.0346.

Regarding CACTCCGC, the “PBM E-score” value was 0.307.

On to ACCGGCGC, for which the “PBM E-score” value was determined as 0.336.

As for GATCTACC, the “PBM E-score” value came out at -0.0916.

On to CCGCCGTA, for which the “PBM E-score” value was determined as 0.381.

For the sequence CAACGAAC, the “PBM E-score” value turned out to be 0.079.

Regarding CAACGCCG, the “PBM E-score” value was 0.318.

Turning to TACCCACA, the “PBM E-score” value was found to be -0.228.

Regarding ACCGACAG, the “PBM E-score” value was determined as 0.363.

Regarding CGGTGTCA, the “PBM E-score” value was 0.471.

Consider CTGGCAAA, for which the “PBM E-score” value turned out to be -0.24.

As to AGCGCCGA, the “PBM E-score” value was 0.342.

In the case of AGCCGCCC, the “PBM E-score” value came out at 0.144.

As to ATAGCACC, the “PBM E-score” value was 0.396.

Turning to CGGGTGTC, the “PBM E-score” value was determined as 0.00649.

ACACCGAG: the “PBM E-score” value was found to be 0.369.

In the case of CCGCTCCC, the “PBM E-score” value was 0.247.

Regarding AAAACACT, the “PBM E-score” value came out at 0.0252.

Take CCTAACCC: the “PBM E-score” value turned out to be 0.0781.

In the case of GAGATTGC, the “PBM E-score” value is -0.0088.

For AAGTCTGC, the “PBM E-score” value is -0.211.

As for CCACCGCG, the “PBM E-score” value turned out to be 0.3.

Take CAGGCATG: the “PBM E-score” value is -0.111.

In the case of AGTCGGCA, the “PBM E-score” value was 0.325.

For the sequence CACCCCGC, the “PBM E-score” value turned out to be 0.394.

Consider GATACCGC, for which the “PBM E-score” value amounted to 0.35.

For the sequence AGCGGTTA, the “PBM E-score” value was 0.122.

Regarding CAGTGCGC, the “PBM E-score” value came out at -0.135.

On to AAGAGTGA, for which the “PBM E-score” value was -0.258.

With AGTTCGGA, the “PBM E-score” value amounted to 0.208.

For the sequence ATTCCGAC, the “PBM E-score” value is 0.254.

Turning to AAGCACCT, the “PBM E-score” value was -0.21.

Take CCAATTTA: the “PBM E-score” value was 0.119.

With ATCCGCTA, the “PBM E-score” value was 0.155.

As to ATAGTACG, the “PBM E-score” value was -0.0437.

ATCTACAT: the “PBM E-score” value is -0.193.

As for ACCGCAGT, the “PBM E-score” value was 0.206.

With TCCCGCCA, the “PBM E-score” value is 0.205.

Take CGGCATTC: the “PBM E-score” value is 0.285.

Take AGAAAACA: the “PBM E-score” value is -0.128.

Turning to AATGTCCA, the “PBM E-score” value stood at -0.0901.

In the case of CGGCAGTA, the “PBM E-score” value worked out at 0.4.

AGACCGCG: the “PBM E-score” value was 0.297.

(Values after the supplement of paper PMC3334620.)
